This is a sample that favours compounds with a hit; in the whole collection about 21% have one here.
Pf growth 96h: P. falciparum growth inhibition at 96 hours; Potency, µM (doses to about 28.7 µM), for the others: top-dose activity change, negative = inhibition, usual class: inhibitors; P. falciparum luciferase reporter growth, 96 h; actives 6.9% (n = 320,000); AID 504834; further: potency means the concentration at half of the fitted maximal effect; on the % scale 0 is the no-effect control and ±100 the full control effect
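Compounds incubated with erythrocytes infected by luciferase-expressing P. falciparum (2% hematocrit, 0.05% parasitemia final) for 96 hours, 37 C in 5% CO2. Growth inhibition scored as decreased luciferase luminescence.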
Sm TGR block: S. mansoni TGR enzyme inhibition; purified TGR, DTNB reduction, TNB absorbance 405 nm; Potency, µM (titrated, usually from 114 µM), without a hit: at the top dose activity change, negative = inhibition, hits mostly inhibitors; Q962Y6; actives 3% (n = 360,000); further: potency means the concentration at half of the fitted maximal effect; on the % scale 0 is the no-effect control and ±100 the full control effect; nearly all actives have a fitted effect of over 60% in size
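Kinetic colorimetric format: TGR-catalysed, NADPH-driven DTNB reduction monitored via TNB absorbance. Enzyme dispensed at 20 nM; compound exposure 15 min at room temperature before reaction start.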
Pf growth 48h: inhibits P. falciparum growth in the first generation, 48 h; P. falciparum luciferase growth in erythrocytes, 48 h; Potency, µM (highest dose often 28.7 µM), inactives show at the highest dose activity change, negative = inhibition, usual class: inhibitors; actives 5.9% (n = 310,000); further: potency means the concentration at half of the fitted maximal effect; on the % scale 0 is the no-effect control and ±100 the full control effect
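Parasite viability was followed by luminescence of a genomically integrated firefly luciferase. Cultures held 0.1% parasitemia at 2% hematocrit (final), incubated under 5% CO2 at 37 C.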
NS1 inh: influenza NS1 inhibition; Potency, µM (series often up to 46.1 µM), for inactives: at the highest dose activity, positive = more growth; actives 0.4% (n = 270,000); calls by dose curve; further: potency means the concentration at half of the fitted maximal effect; actives are rising curves; nearly all actives have a fitted effect of over 50% in size
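Compounds were scored for reversing the slow growth caused by influenza A NS1 in S. cerevisiae, measured by optical density at 600 nm. Assay medium contained 2% galactose at pH 6.0; NS1-free yeast of the same strain were the positive control.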
Cycloheximide cs: counter-screen hit for Shiga toxin inhibitors, cycloheximide; max response, %; actives 12% (n = 300,000); cell reporter, cycloheximide protein synthesis inhibition counterscreen; in the data active means max response mostly above about 13%, no sharp cut-off; inactive means mostly below about 14%; further: read at 38.3 µM for the half of the compounds with a filed dose; 0% is about no effect
Shiga toxin inh: Shiga toxin inhibition; Vero cells, Shiga toxin protein synthesis inhibition reporter; inhibition, % at 38.7 µM; actives 9.2% (n = 290,000); in the data active means inhibition mostly above about 28%, no sharp cut-off; inactive means mostly below about 43%; further: 0% is about no effect
Starred values were filed as active, the others as inactive; u = inconclusive; x = no result shown; + = active, no number; [ ] = another dose, or the depositor's remark. Unless noted, the call rests on the fitted dose curve; in most records, active means well fitted curve in the direction sought with a large enough effect; inconclusive means small, poorly fitted or top-dose-only effect, or another doubt; inactive means no such curve, though single readings can be large; an effect the other way counts as inactive or inconclusive.

SMILES	Pf growth 96h	Sm TGR block	Pf growth 48h	NS1 inh	Cycloheximide cs	Shiga toxin inh
CC(C)=NOc1cc(NC(=O)CCl)cc([N+](=O)[O-])c1	u	11µM*	u	-27%	-4	-5
CSc1ncc(C(=O)Nc2ccccc2Cl)c(C)n1	u	11%	-23%	3%	1	6
CCOC(=O)/C=C(\C)N1N=C(c2ccccc2)CC1c1ccccc1 (configuration not stated)	18%	u	112%	x	42*	100*
CN1C(=O)Cc2cc(S(=O)(=O)NCc3ccccc3Cl)ccc21	x	-1%	x	x	x	x
Cc1cc(C(=O)COc2ncnc3sccc23)c(C)n1C1CC1	x	-22%	39%	-48%	49*	92*
CC(C)CCNC(=O)C1CC(c2cccc([N+](=O)[O-])c2)=NO1 (configuration not stated)	48%	-33%	63%	-4%	-4	-11
O=C1COc2ccc(C(=O)COc3ccc(Cl)cc3Br)cc2N1	u	2%	-25%	x	x	x
Cc1ccc2oc(=O)c3cc(C(=O)NCCN4CCc5ccccc5C4)sc3c2c1	u	2%	4.7µM*	15%	-1	1
N=c1c(S(=O)(=O)c2ccc(Br)cc2)cc2c(=O)n3ccccc3nc2n1C1CCCC1	12µM*	-8%	10µM*	23%	0	-7
O=C(c1ccco1)N1CCN(c2ncnc3c2[nH]c2ccc(Br)cc23)CC1	u	u	9.3µM*	10%	2	-4
CSc1ccc(/C=N/NC(=O)c2ccc(O)cc2)cc1	u	-15%	135%	-12%	46*	102*
CN(C)c1ccc(C(=O)N=c2sccn2C)cc1[N+](=O)[O-]	64%	-9%	86%	-1%	18*	42*
CCOC(=O)c1c(C)n(C)c2cc(Br)c(OC)cc12	48%	0%	7%	-1%	-2	-4
Cc1ccc(Cl)c2c1=NC(=O)C=2c1[nH]c(=S)[nH]c1O	-12%	-27%	34%[5.75 µM]	x	-1	5
CCOc1ccc(C2NC(=O)c3c(COC)cc(C)nc3N2Cc2ccccc2)cc1OC (configuration not stated)	x	0%	x	x	x	x
CCn1c(C)c(C)c2cc(C(=O)Nc3cccc(Cl)c3)ccc21	15µM*	-31%	u	17%	21*	37
NC(=O)c1ccc(NC(=O)c2ccc(CN3CCOCC3)cc2)cc1	4%	-15%	x	5%	-2	-11
COc1cc(C(=S)N2CCOCC2)ccc1OS(=O)(=O)c1ccc(NC(C)=O)cc1	20%	-5%	14%	-1%	-2	16
OC(C#CCCN1CCCCC1)(c1ccccc1)c1ccccc1	u	-18%	u	4%	6	-5
Cc1ccc(NC(=O)CCc2nnc3ccc(N4CCC(C)CC4)nn23)nc1	u	7%	u	6%	7	9
Cc1cc(C)c(S(=O)(=O)NCCOc2ccccc2)c(C)c1-n1cnnn1	u	-4%	-12%	x	-1	-11
COc1ccc(-n2nc(C(=O)NCC(=O)Nc3cccc(Cl)c3)c3ccccc3c2=O)cc1OC	u	-24%	u	23%	8	-9
Cc1onc(-c2c(F)cccc2Cl)c1C(=O)OCC(=O)NC(c1ccccc1)c1ccccc1	x	0%	12µM*	0%	8	-8
Cc1nc2ccc(NC(=O)/C=C/C(=O)O)cc2nc1C	u	-24%	-7%	x	25	45
COc1ccccc1NC(=O)CCc1nc2ccccc2s1	20%	0%	0%	-8%	15*	55
SMILES	Pf growth 96h	Sm TGR block	Pf growth 48h	NS1 inh	Cycloheximide cs	Shiga toxin inh
CC(C)c1ccc(S(=O)(=O)N2CCN(C(=O)c3ccncc3)CC2)cc1	u	-9%	u	x	x	x
CNC(=O)c1[nH]cnc1C(=O)Nc1ccc(Cl)cc1	31%	-2%	6%	2%	28*	40
COc1ccc(C(=O)CCc2nc3ccccc3s2)cc1	u	0%	36%	-9%	50*	41*
Cc1onc(-c2c(F)cccc2Cl)c1C(=O)OCC(=O)NC(N)=O	30%	9%	11%	7%	10	-11
Cc1ccccc1OCC(=O)Nc1nc2ccccc2[nH]1	-16%	-5%	166%	x	32*	108*
COC(=O)c1ccccc1NC(=O)c1cccc(NC(=O)CSCc2ccccc2)c1C	-23%	2%	u	17%	1	3
Cc1cc(=O)[nH]c(Nc2cccc(C(F)(F)F)c2)n1	13µM*	-11%	u	9%	14	-31
CCc1ccc(OCC(=O)N(Cc2ccc(C)cc2)Cc2ccco2)cc1	x	-26%	x	x	x	x
Cc1nnc(SCC(=O)N2CCN(S(=O)(=O)c3ccccc3)CC2)s1	-7%	1%	-2%	-3%	7	-9
Cc1ccc2nc(-c3ccc(NC(=S)NC(=O)CC(C)C)cc3)sc2c1	x	0%	117%	3%	34*	+
CCOC(=O)c1c(S(=O)(=O)N2CCCC(C(=O)Nc3ncccc3C)C2)c(C)n(C)c1C (configuration not stated)	12µM*	7%	5%	u	16	1
Cc1ccc(OCC(=O)Nc2ccc(S(=O)(=O)N(C)C3CCN(C)CC3)cc2)c(C)c1	u	-3%	12µM*	-8%	-2	-6
COc1cccc(C(=O)Nc2cccc3ccccc23)c1	0%	3%	8%	-6%	12	19
CC(C)(C)C(=O)Nc1ccc(C(=O)OC2CCCCC2)cc1	x	-1%	128%	-10%	50*	102*
Cc1ccc(NC(=O)C(=O)c2cc(C)n(-c3ccc(F)cc3)c2C)cc1C	x	-8%	x	x	x	x
Cc1ccc(NC(=O)C2CCN(S(C)(=O)=O)CC2)c(C)c1	u	-6%	-3%	11%	-3	-10
Cc1cc2nc(CSc3ccc(Cl)cc3)cc(=O)n2[nH]1	2%	1%	-40%[1.15 µM]	4%	-4	17
CCc1nnc(NC(=O)c2cc(-c3ccco3)nc3ccccc23)s1	29%	16µM*	-19%	x	22	4
CCc1ccc(CCC(=O)Nc2ccc(Cl)cc2)o1	129%	5%	20%	-33%	18*	24
Cc1cc(C)c(C)c(C(=O)COC(=O)CNC(=O)CNC(=O)c2ccco2)c1C	-23%	u	0%	-3%	2	9
Nc1cc(=O)nc(SCC(=O)Nc2ccc(F)cc2)n1-c1ccc(Cl)cc1	x	6%	x	x	x	x
COc1cccc(NC(=O)c2cccnc2)c1	-2%	1%	56%	0%	32*	31
COc1cc(NC(=O)CSc2nccc(C)n2)c(C)cc1[N+](=O)[O-]	25%	-2%	2%	u	-3	23
COC(=O)C(NC(=O)CCc1c(C)nc2ncnn2c1C)C(C)C (configuration not stated)	13µM*	15%	65%	-4%	1	-8
CCCCCCCN1CCC(=O)N([C@H](CO)c2ccccc2)CC1	34%	-32%	1%	-9%	-4	-4

High-throughput results (PubChem BioAssay)
